# Screens deposited in PubChem by several laboratories.
# ADAM17 inh: ADAM17 inhibitors, primary screen, biochemical, QFRET; inhibition, % at 6.95 µM; 370,000 tested, 0.83% active; recombinant ADAM17, EDANS/DABCYL FRET peptide cleavage; Disintegrin and metalloproteinase domain-containing protein 17 (Homo sapiens), P78536; AID 720648, 2013;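 active = inhibition above the mean of compounds lying between control limits plus 3 SD, set per campaign, cut at about 8.5% in these data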;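 also: 0% = DMSO-only wells as the low control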
# ADAM10 inh: human ADAM10 inhibitors, primary screen, biochemical, QFRET, HTS; Disintegrin and metalloproteinase domain-containing protein 10 (Homo sapiens), O14672; recombinant ADAM10, EDANS/DABCYL FRET peptide cleavage, 3 h; inhibition, % at 7 µM; 370,000 tested, 0.62% active;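 active = inhibition above a per-campaign cutoff equal to the mean of compounds falling between control-based bounds plus 3 SD, cut at about 20% in these data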;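 also: 0% = DMSO wells while the 100% control is not disclosed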
# Rce1 inhib: yeast Rce1p protease inhibitors, primary screen, biochemical, fluorescence, cell-free homogeneous | CAAX prenyl protease 2 (Saccharomyces cerevisiae (strain ATCC 204508 / S288c)), Q03530 | calls only | yeast membranes, quenched prenylated peptide cleavage fluorescence | 290,000 tested, 0.27% active;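 active = fall in fluorescence gain of 50% or more versus controls, with final raw signal at or below 3038400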;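 also: plate controls were neutral control wells for no effect and wells lacking membranes for full effect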
# PLC-beta3 inh: human PLC-beta3 inhibitors, primary screen, biochemical, fluorescence. inhibition, % at 12.2 µM. 1-phosphatidylinositol 4,5-bisphosphate phosphodiesterase beta-3 (Homo sapiens), Q01970. 370,000 tested, 0.18% active. Purified PLC-beta3, fluorogenic substrate;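 also: 0% = median of compound wells on plate and 100% = full blocker control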
# PLC-gamma1 inh: PLC-gamma1 enzyme inhibitors, primary screen, biochemical, fluorescence, purified enzyme | 1-phosphatidylinositol 4,5-bisphosphate phosphodiesterase gamma-1 (Homo sapiens), P19174 | fluorogenic substrate | inhibition, % at 12.2 µM | 370,000 tested, 0.84% active | AID 720700, 2013; in the data active = inhibition above about 9.5%
# PLCg1 ctr: PLC-gamma1 enzyme inhibitors, counter-screen for PLC-beta3 inhibitor project, biochemical, fluorescence. shares compounds with PLC-gamma1 inh. purified PLC-gamma1, fluorogenic substrate. inhibition, % at 12.3 µM. 3,300 tested, 3.1% active; in the data active = inhibition above about 9.5%
# PLCbeta3 conf: PLC-beta3 inhibitor confirmation, biochemical, fluorescence, purified enzyme; inhibition, % at 12.3 µM; AID 743261, 2014; shares compounds with PLC-gamma1 inh; 3,300 tested, 1% active; fluorogenic substrate fluorescence
# Starred values were filed as active, the others as inactive; i = inactive; nt = not tested or not shown. Compounds with a hit are over-represented: about 2.1% of the library has one in this group of screens. Rule as the data show it, unless noted: active = inhibition above about 11%; inactive = the rest.
SMILES,ADAM17 inh,ADAM10 inh,Rce1 inhib,PLC-beta3 inh,PLC-gamma1 inh,PLCg1 ctr,PLCbeta3 conf
Cc1ccc(NS(=O)(=O)c2c(F)cc(F)c(Cl)c2F)cc1S(=O)(=O)N1CCOCC1,5,8,nt,10,9.8*,-2,-3
CC(Nc1ccc(Br)cn1)c1cc(Cl)ccc1O (stereo unspecified),8,13,i,4,9.7*,-1,2
O=C(O)CCC(=O)OCC1CCCCC1,-1,0,i,4,9.8*,-6,-1
Cc1c(C(=O)OCC(=O)N(C)CC(=O)Nc2ccc(F)cc2)oc2ccccc12,0,-1,nt,-6,2,nt,nt
CCOc1cc(/C=C2\C(=O)N(c3ccc(C(N)=O)cc3)N=C2C)ccc1OC(=O)c1cccs1,nt,nt,i,nt,nt,nt,nt
C/C=C/C(=O)Nc1cccc(C2=NOC3(C2)C[C@@H](C(N)=O)N(C(=O)c2cc([N+](=O)[O-])cc([N+](=O)[O-])c2C)C3)c1 (stereo partly specified),-4,9,i,4,11*,-7,-3
Cc1ccc(S(=O)(=O)N(CC(=O)N/N=C/c2cccc(C)c2)c2cccc3cccnc23)cc1,6,-9,i,-1,11*,-3,-1
Cc1ccc(C)c(NC(=O)CSc2nc3c(c(=O)n2C)SC(C)C3)c1 (stereo unspecified),0,-3,i,0,0,nt,nt
C=CCN(C(=O)CCC(=O)Nc1cc(C)on1)C(C(=O)NC1CCCC1)c1ccc(OC)cc1OC (stereo unspecified),0,11,i,-3,-1,nt,nt
Cc1cc2nc(CCN(Cc3cccnc3)C(=S)Nc3ccc(F)cc3)[nH]c2cc1C,0,-1,i,2,12*,-3,-6
Cn1cc(C(=O)NC2C3CC4CC(C3)CC2C4)cn1 (stereo unspecified),-5,-3,i,2,12*,-4,-6
OC(c1ccc(F)c(F)c1)c1ncc(-c2ccc(Cl)cc2)[nH]1 (stereo unspecified),0,7,nt,-2,2,nt,nt
C/C(=N/NC(=O)c1cc(-c2cccc([N+](=O)[O-])c2)n[nH]1)c1cccc(O)c1,7,10,i,7,14*,-2,-2
C=CCC[C@@H](CCCCC)OC(=O)/C=C/[C@H](O)[C@@H](O)C[C@@H](O)CC=C,3,1,nt,4,-1,nt,nt
COc1cc(OC)cc(C(=O)NCC(=O)OCC(=O)N2c3ccccc3NC(=O)C2(C)C)c1,6,-6,i,-1,11*,5,1
CC(=O)NC12CC3CC(C1)CC(C(=O)Nc1cccc(S(=O)(=O)N4CCCCCC4)c1)(C3)C2,-1,1,nt,2,-1,nt,nt
COc1ccc(CN2C[C@@H](CO)O[C@@H](n3cnc4c(NCc5ccc(F)cc5)ncnc43)C2)cc1,-1,-1,nt,0,4,nt,nt
O=C1NC(=O)/C(=C\c2ccc(Br)o2)S1,1,-13,i,-25,15*,-13,-16
Cc1cc(=O)[nH]c2[nH][nH]c(=O)c12,-8,-6,nt,-1,5,nt,nt
COc1ccc(C(C)=O)cc1Cn1c(C)c(C(=O)NCc2ccc(C(F)(F)F)cc2)sc1=O,6,17,nt,-1,2,nt,nt
COc1ccccc1N1CCN(S(=O)(=O)CCNC(=O)CCc2ccccc2)CC1,3,6,nt,-2,9.7*,-6,-4
O=c1ccc2cccc([N+](=O)[O-])c2[nH]1,-3,-6,nt,2,1,nt,nt
CS(=O)(=O)N(Cc1ccccc1)c1ccc(C(=O)NC2CCCCC2O)cc1 (stereo unspecified),3,10,i,4,9.5*,0,-3
CC(=O)Nc1ccc(NC(=O)c2ccc(N(Cc3ccccc3C)S(C)(=O)=O)cc2)cc1,1,6,i,0,14*,-2,-1
O=C(C[n+]1cccc(CNC(=O)c2ccc(OC(F)F)cc2)c1)Nc1cccc(C(F)(F)F)c1,2,3,i,12*,0,-3,4
O=C(OCC(=O)N1CCC(Cc2ccccc2)CC1)c1cc(Br)ccc1O,-3,-8,nt,-5,-1,nt,nt
CC(C)CNC(=O)C1(C)CCCCCN1C(=O)c1cc2ccccc2s1 (stereo unspecified),2,10,nt,7,14*,-5,2
